{"source": "PubChem BioAssay (NCATS)", "note": "Inconclusive results are not listed. Where a call stands in place of a potency, no number is given. The source made the active and inactive calls. Calls follow the shape of the dose curve; as a rule, active = well fitted inhibition curve with a large enough effect; inconclusive = small, poorly fitted or top-dose-only effect; inactive = flat fitted curve, though single readings scatter. Potency is read from the fitted curve at half-maximal effect.", "data": [{"test_system": "CP329", "assay": "qHTS profiling for inhibitors of Plasmodium falciparum proliferation (AID 504749); also: nearly all actives have a fitted effect of over 60% in size", "conditions": "P. falciparum in erythrocytes, SYBR Green DNA, 72 h; series mostly up to 28.7 µM", "method_in_brief": "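Infected RBCs, 0.3% parasitemia/2.5% Hct final; cpd 72 h, 37 C, 5% CO2; lysis buffer with saponin/triton/SYBR Green I, o/n RT dark; FI 485/535; norm. to artemisinin (0.29 uM) and DMSO.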", "values": [{"smiles": "CCN(CC)CCOc1ccc(-c2nc3cc(Cl)ccc3s2)cc1", "Potency": "inactive"}, {"smiles": "CC[C@@]1(O)C(=O)OCc2c1cc1n(c2=O)Cc2cc3c([N+](=O)[O-])cccc3nc2-1", "Potency": "12 µM (active)"}, {"smiles": "C=C1C(=CC=C2CCC[C@@]3(C)[C@@H]2CC[C@H]3[C@H](C)CCCC(C)C)C[C@@H](O)C[C@@H]1O", "Potency": "inactive"}, {"smiles": "Cc1cn([C@H]2C[C@H](O)[C@@H](CO)O2)c(=O)[nH]c1=O", "Potency": "inactive"}, {"smiles": "CN(C)CCCN1c2ccccc2C(C)(C)c2ccccc21", "Potency": "inactive"}, {"smiles": "O=CCCCC=O", "Potency": "inactive"}, {"smiles": "CC(C)=O", "Potency": "inactive"}, {"smiles": "O=C(O)c1cc(=O)c2c3nc4ccccc4oc-3cc(=O)c2[nH]1", "Potency": "inactive"}, {"smiles": "COc1cc(-c2ccc(-[n+]3nc(-c4ccccc4)nn3-c3ccc([N+](=O)[O-])cc3)c(OC)c2)ccc1-[n+]1nc(-c2ccccc2)nn1-c1ccc([N+](=O)[O-])cc1", "Potency": "15.1 µM (active)"}, {"smiles": "CCCCC(=O)O[C@]1(C(=O)CO)[C@H](C)C[C@H]2[C@@H]3CCC4=CC(=O)C=C[C@]4(C)[C@@]3(F)[C@@H](O)C[C@@]21C", "Potency": "inactive"}, {"smiles": "CN1C(=O)CN2CCc3ccccc3C2c2cc(Cl)ccc21", "note": "(stereo not given)", "Potency": "inactive"}, {"smiles": "C#C[C@]1(O)CC[C@H]2[C@@H]3CCC4=CCCC[C@@H]4[C@H]3C(=C)C[C@@]21CC", "Potency": "inactive"}, {"smiles": "COC(=O)C1=C(C#N)NC(C)=C(C(=O)OC(C)C)C1c1cccc([N+](=O)[O-])c1", "note": "(stereo not given)", "Potency": "15.1 µM (active)"}, {"smiles": "CC(C)N=c1cc2n(-c3ccc(Cl)cc3)c3ccccc3nc-2cc1Nc1ccc(Cl)cc1", "Potency": "inactive"}, {"smiles": "CC1=C(/C=C/C(C)=C/C=C/C(C)=C/CO)C(C)(C)CCC1", "Potency": "inactive"}]}]}
